Assay results taken from PubChem BioAssay (EPA / NIEHS).
Activity calls are given as the source filed them. How the source made its calls: active means hit-call score of the fitted dose curve at least 0.9, where 1 is the maximum; inactive means score below 0.9.

Assays:
[1] = read-out: urokinase plasminogen activator (uPA), PLAU (gene 5328); experiment: BSK_KF3CT_uPA: BioMAP Diversity Plus: KF3CT Assay for urokinase plasminogen activator (uPA) Biomarker Activity (AID 2283075); conditions: primary human keratinocytes with fibroblasts; actives raise or lower the signal
Method in brief: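 Values derive from bidirectional fitting against DMSO controls. Keratinocyte/foreskin fibroblast co-cultures received chemical; 24 h later uPA was detected by ELISA, with SRB total-protein staining in parallel wells for overt cytotoxicity.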

CD40, CD40 (gene 958) [2] = experiment: BSK_LPS_CD40: BioMAP Diversity Plus: LPS Assay for CD40 Biomarker Activity (AID 2283076); conditions: primary human HUVEC with PBMC; actives raise or lower the signal
Method in brief: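 HUVEC plus PBMC co-culture stimulated with LPS; CD40 quantified by ELISA 24 h after compound dosing. Fitting was bidirectional relative to DMSO. SRB staining of parallel cultures flagged overt cytotoxicity.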

[3] = read-out: E-selectin (Homo sapiens) (UniProt P16581); experiment: BSK_LPS_Eselectin: BioMAP Diversity Plus: LPS Assay for Eselectin Biomarker Activity (AID 2283077); conditions: primary human HUVEC with PBMC; actives raise or lower the signal
Method in brief: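 Human umbilical vein endothelial cells co-cultured with PBMC under LPS stimulation; cell-surface E-selectin measured by ELISA 24 h after dosing. Change in either direction versus DMSO, with SRB total-protein staining in parallel cultures for cytotoxicity.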

[4] = BSK_LPS_SRB: Viability Assessment in the BioMAP Diversity Plus: LPS Assay (AID 2283079); conditions: primary human HUVEC with PBMC;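 further: total protein by sulforhodamine B absorbance as a cytotoxicity measure; measured one day after compound addition; fitted in both directions against DMSO so loss or gain of signal counts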
Method in brief: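 Co-culture of human umbilical vein endothelial cells and PBMC, read 24 h after dosing. Total protein by 0.1% SRB staining after 10% TCA fixation, absorbance at 560 nm; bidirectional fit against DMSO.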

[5] = read-out: Interleukin-1 alpha (IL1a), IL1A (gene 3552); experiment: BSK_LPS_IL1a: BioMAP Diversity Plus: LPS Assay for Interleukin-1 alpha (IL1a) Biomarker Activity (AID 2283080); conditions: primary human HUVEC with PBMC; actives raise or lower the signal
Method in brief: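 Human umbilical vein endothelial cells co-cultured with PBMC and stimulated with LPS; IL-1a measured by ELISA 24 h after dosing. Bidirectional fitting against DMSO; cytotoxicity checked by SRB staining in parallel cultures.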

[6] = read-out: Monocyte Chemoattractant Protein-1 (MCP1), CCL2 (gene 6347); experiment: BSK_LPS_MCP1: BioMAP Diversity Plus: LPS Assay for Monocyte Chemoattractant Protein-1 (MCP1) Biomarker Activity (AID 2283081); conditions: primary human HUVEC with PBMC; actives raise or lower the signal
Method in brief: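 Human umbilical vein endothelial cells co-cultured with PBMC, LPS-stimulated; secreted MCP-1 measured by ELISA 24 h after compound addition. Bidirectional curve fitting against DMSO baseline; SRB total-protein staining in parallel cultures for cytotoxicity.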

[7] = BSK_LPS_PGE2: BioMAP Diversity Plus: LPS Assay for Prostaglandin E2 (PGE2) Biomarker Activity (AID 2283082); conditions: primary human HUVEC with PBMC; actives raise or lower the signal
Method in brief: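 ELISA read-out of PGE2 from human umbilical vein endothelial cells co-cultured with peripheral blood mononuclear cells under LPS, 24 h post-dose. Gain or loss of signal scored relative to DMSO baseline.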

[8] = read-out: Macrophage colony-stimulating factor (MCSF), CSF1 (gene 1435); experiment: BSK_LPS_MCSF: BioMAP Diversity Plus: LPS Assay for Macrophage colony-stimulating factor (MCSF) Biomarker Activity (AID 2283083); conditions: primary human HUVEC with PBMC; actives raise or lower the signal
Method in brief: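 HUVEC–PBMC co-culture, M-CSF measured by ELISA 24 h after chemical dosing. Fitted in both directions relative to DMSO as negative control; overt cytotoxicity assessed by SRB total-protein staining in parallel cultures.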

[9] = read-out: Tissue Factor, F3 (gene 2152); experiment: BSK_LPS_TissueFactor: BioMAP Diversity Plus: LPS Assay for Tissue Factor Biomarker Activity (AID 2283084); conditions: primary human HUVEC with PBMC; actives raise or lower the signal
Method in brief: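 Human umbilical vein endothelial cells co-cultured with PBMC were dosed with compound. Cell-surface CD142 was measured by ELISA 24 h later. Activity was fitted bidirectionally against DMSO, with SRB total-protein staining in parallel cultures for cytotoxicity.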

[10] = read-out: Tumor necrosis factor (Homo sapiens) (UniProt P01375); experiment: BSK_LPS_TNFa: BioMAP Diversity Plus: LPS Assay for Tumour Necrosis Factor alpha (TNFa) Biomarker Activity (AID 2283085); conditions: primary human HUVEC with PBMC; actives raise or lower the signal
Method in brief: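 HUVEC/PBMC co-culture, LPS-stimulated; 24 h post-dose; TNFa by ELISA; gain or loss of signal fitted bidirectionally vs DMSO baseline.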

[11] = read-out: Vascular cell adhesion molecule 1 (VCAM1), VCAM1 (gene 7412); experiment: BSK_LPS_VCAM1: BioMAP Diversity Plus: LPS Assay for Vascular cell adhesion molecule 1 (VCAM1) Biomarker Activity (AID 2283086); conditions: primary human HUVEC with PBMC; actives raise or lower the signal
Method in brief: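 ELISA read-out of VCAM-1 at 24 h post-dosing in an LPS-driven HUVEC/PBMC primary human co-culture; gain or loss of signal fitted bidirectionally against DMSO baseline. Cytotoxicity tracked in parallel cultures by SRB total-protein staining.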

CD38, CD38 (gene 952) = experiment: BSK_SAg_CD38: BioMAP Diversity Plus: SAg Assay for CD38 Biomarker Activity (AID 2283087); conditions: primary human HUVEC with PBMC; actives raise or lower the signal
Method in brief: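 Measures CD38 on a human endothelial/PBMC co-culture driven by SEB and TSST-1, 24 h after compound exposure, using ELISA with fluorescence detection; DMSO defines baseline for bidirectional curve fitting.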

CD40, CD40 (gene 958) [12] = experiment: BSK_SAg_CD40: BioMAP Diversity Plus: SAg Assay for CD40 Biomarker Activity (AID 2283088); conditions: primary human HUVEC with PBMC; actives raise or lower the signal
Method in brief: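 HUVEC plus PBMC co-culture, superantigen-activated, with CD40 read by ELISA 24 h after dosing. Curves fitted in both directions against DMSO. Overt cytotoxicity checked by parallel SRB total-protein staining.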

CD69, CD69 (gene 969) = experiment: BSK_SAg_CD69: BioMAP Diversity Plus: SAg Assay for CD69 Biomarker Activity (AID 2283089); conditions: primary human HUVEC with PBMC; actives raise or lower the signal
Method in brief: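 Values derive from bidirectional fitting relative to DMSO vehicle. Cells: umbilical vein endothelium plus peripheral blood mononuclear cells, treated 24 h before fluorescent ELISA for CD69.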

[13] = read-out: Monocyte Chemoattractant Protein-1 (MCP1), CCL2 (gene 6347); experiment: BSK_SAg_MCP1: BioMAP Diversity Plus: SAg Assay for Monocyte Chemoattractant Protein-1 (MCP1) Biomarker Activity (AID 2283090); conditions: primary human HUVEC with PBMC; actives raise or lower the signal
Method in brief: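 Values derive from bidirectional fitting of ELISA-measured MCP1 against DMSO controls. Readings were taken 24 h after dosing human vascular endothelial cells co-cultured with peripheral blood mononuclear cells under superantigen stimulation.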

[14] = read-out: E-selectin (Homo sapiens) (UniProt P16581); experiment: BSK_SAg_Eselectin: BioMAP Diversity Plus: SAg Assay for Eselectin Biomarker Activity (AID 2283091); conditions: primary human HUVEC with PBMC; actives raise or lower the signal
Method in brief: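 Human umbilical vein endothelial cells co-cultured with peripheral blood mononuclear cells, SAg system. E-selectin is measured by ELISA 24 h after dosing and fitted bidirectionally against DMSO. Cytotoxicity is checked by SRB staining of parallel cultures.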

[15] = read-out: Monokine induced gamma interferon (MIG), CXCL9 (gene 4283); experiment: BSK_SAg_MIG: BioMAP Diversity Plus: SAg Assay for Monokine induced gamma interferon (MIG) Biomarker Activity (AID 2283092); conditions: primary human HUVEC with PBMC; actives raise or lower the signal
Method in brief: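 Values reflect bidirectional fitting of ELISA-measured MIG against DMSO vehicle, taken 24 h after dosing of a co-culture of human umbilical vein endothelial cells and peripheral blood mononuclear cells.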

[16] = read-out: Interleukin-8 (IL8), CXCL8 (gene 3576); experiment: BSK_SAg_IL8: BioMAP Diversity Plus: SAg Assay for Interleukin-8 (IL8) Biomarker Activity (AID 2283094); conditions: primary human HUVEC with PBMC; actives raise or lower the signal
Method in brief: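 HUVEC/PBMC co-culture, 24 h post-dose; IL-8 by ELISA. Gain or loss of signal fitted bidirectionally vs DMSO baseline.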

[17] = BSK_SAg_PBMCCytotoxicity: PBMC Cytotoxicity Assessment in the BioMAP Diversity Plus: SAg Assay (AID 2283093); conditions: primary human HUVEC with PBMC;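 further: PBMC viability measured as Alamar Blue reduction fluorescence at 546/580 nm; fitted both ways against DMSO so a hit may be loss or gain of signal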
Method in brief: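 Alamar Blue reduction (6 h, 546/580 nm) reports PBMC cytotoxicity after 90 h superantigen activation (SEB, TSST-1; 20 ng/mL final each) with 1 h compound pre-treatment. Gain or loss of signal fitted versus DMSO.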

Measured: outcome

Chain of E-selectin (Homo sapiens) (P16581 whole entry, looked up): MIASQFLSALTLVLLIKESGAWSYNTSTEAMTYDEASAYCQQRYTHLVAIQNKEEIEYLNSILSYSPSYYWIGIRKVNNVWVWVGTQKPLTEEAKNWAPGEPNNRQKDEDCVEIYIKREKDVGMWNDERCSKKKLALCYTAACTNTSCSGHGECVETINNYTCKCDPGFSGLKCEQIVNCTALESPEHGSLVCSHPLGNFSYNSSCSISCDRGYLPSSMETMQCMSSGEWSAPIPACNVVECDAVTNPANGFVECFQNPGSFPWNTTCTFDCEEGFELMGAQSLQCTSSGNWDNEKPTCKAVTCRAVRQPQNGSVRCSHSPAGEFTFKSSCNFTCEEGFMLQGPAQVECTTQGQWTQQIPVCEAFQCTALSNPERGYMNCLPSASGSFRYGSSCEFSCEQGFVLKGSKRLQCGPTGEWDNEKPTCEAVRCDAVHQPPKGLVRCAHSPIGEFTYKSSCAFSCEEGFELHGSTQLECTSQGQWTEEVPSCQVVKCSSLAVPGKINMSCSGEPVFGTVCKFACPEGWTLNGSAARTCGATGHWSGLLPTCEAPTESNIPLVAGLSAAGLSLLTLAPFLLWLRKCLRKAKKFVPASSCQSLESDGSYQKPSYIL
Chain of Tumor necrosis factor (Homo sapiens) (P01375 whole entry, looked up): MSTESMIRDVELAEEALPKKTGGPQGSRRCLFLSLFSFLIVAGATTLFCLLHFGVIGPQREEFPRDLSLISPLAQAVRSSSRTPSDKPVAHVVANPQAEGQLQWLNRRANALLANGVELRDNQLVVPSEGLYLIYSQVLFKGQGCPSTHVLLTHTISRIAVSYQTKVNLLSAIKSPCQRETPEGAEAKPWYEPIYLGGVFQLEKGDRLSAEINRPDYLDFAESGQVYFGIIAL

CC(N)=O
not listed: [17]
inactive: all other assays above

O=C(O)c1[nH]n(-c2ccc(S(=O)(=O)O)cc2)c(=O)c1N=Nc1ccc(S(=O)(=O)O)cc1
not listed: [9]
inactive: all other assays above

CC(C)(C)c1ccccc1
not listed: [9]
inactive: all other assays above

O=NO
not listed: [9]
inactive: all other assays above
